Screening data (PubChem BioAssay)
gsp antagonist = gsp mutant antagonism | gsp-mutant cells, cAMP HTRF, 30 min | Potency, µM (highest dose often 76.9 µM), without a hit: at the highest dose activity change, negative = inhibition, most hits filed as inhibitors | 340,000 tested, 0.4% active | AID 624288; calls by dose curve; cell line not stated here;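 note: intracellular cAMP measured with PDE inhibitor Ro 20-1724 present during compound exposure; potency is the fitted concentration of half-maximal effect; % is set by controls: 0 for no effect and ±100 for the full control effect; nearly all actives have a fitted effect of over 65% in size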
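Cells in G418 medium, seeded 16-24 h, 37C; buffer exchange to DPBS + 1 mM CaCl2, 0.5 mM MgCl2, 0.05% BSA; cpds in DMSO + […] (300 uM stock), 30 min 37C; HTRF cAMP detection.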
gsp agonist = activates gsp, the McCune-Albright syndrome mutation; Potency, µM (titrated, usually from 76.9 µM), for inactives: at the highest dose activation (cAMP increase), hits mostly activators; AID 624287; 340,000 tested, 0.13% active; gsp mutant cells, cAMP HTRF, 30 min; active = well fitted activation curve with a large enough effect; inconclusive = small, poorly fitted or top-dose-only effect, or another doubt; inactive = no such curve, though single readings can be large or run the other way; cell line not stated here;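 note: phosphodiesterase inhibitor Ro 20-1724 added with compounds to block cAMP breakdown; potency is the fitted concentration of half-maximal effect; nearly all actives have a fitted effect of over 60% in size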
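Cells in DMEM/10% FBS with G418 were pretreated with compounds in DMSO plus […] (300 uM stock) for 30 min at 37C. cAMP was measured by HTRF (cAMP-d2 plus anti-cAMP antibody-K) after 30 min at room temperature.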
RXFP1 agonist = agonists of human relaxin receptor RXFP1; Q9HBX9; Potency, µM (highest dose often 57.5 µM), without a hit: top-dose activation, most hits filed as activators; HEK293T-RXFP1 cAMP TR-FRET, 30 min; response scale: percent of porcine relaxin response, buffer zero; AID 2676; 370,000 tested, 0.3% active; active = well fitted activation curve with a large enough effect; inconclusive = small, poorly fitted or top-dose-only effect; note: potency is the fitted concentration of half-maximal effect; % is set by controls: 0 for no effect and ±100 for the full control effect; nearly all actives have a fitted effect of over 60% in size
Target sequence (Q9HBX9 whole entry, looked up): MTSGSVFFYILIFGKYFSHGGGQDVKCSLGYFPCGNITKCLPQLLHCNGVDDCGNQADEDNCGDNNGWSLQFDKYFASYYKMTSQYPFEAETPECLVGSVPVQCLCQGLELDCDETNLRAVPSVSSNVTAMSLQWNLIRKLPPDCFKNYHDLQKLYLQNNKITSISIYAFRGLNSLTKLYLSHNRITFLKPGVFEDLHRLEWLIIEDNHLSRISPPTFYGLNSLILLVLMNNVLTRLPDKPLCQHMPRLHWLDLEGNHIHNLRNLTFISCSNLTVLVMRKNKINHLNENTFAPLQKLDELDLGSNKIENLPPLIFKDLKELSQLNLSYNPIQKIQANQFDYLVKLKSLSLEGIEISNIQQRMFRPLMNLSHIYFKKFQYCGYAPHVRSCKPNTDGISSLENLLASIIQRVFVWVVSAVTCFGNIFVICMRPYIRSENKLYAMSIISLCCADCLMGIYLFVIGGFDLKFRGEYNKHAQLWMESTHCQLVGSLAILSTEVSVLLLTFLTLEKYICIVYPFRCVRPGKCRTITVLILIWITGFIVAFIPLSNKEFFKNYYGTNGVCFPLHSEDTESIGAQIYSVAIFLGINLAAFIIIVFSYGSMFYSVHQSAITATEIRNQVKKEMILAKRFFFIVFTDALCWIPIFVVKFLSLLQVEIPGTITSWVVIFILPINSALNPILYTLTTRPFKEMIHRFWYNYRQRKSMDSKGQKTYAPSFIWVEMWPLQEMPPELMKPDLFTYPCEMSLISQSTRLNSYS
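cAMP rise read by TR-FRET after 30 min, 37C compound exposure (up to 58 uM) in RXFP1-transfected HEK293 cells with Ro 20174 present. EC50 from Hill-equation fits, with 29 nM porcine relaxin as 100% and buffer as basal.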
RXFP1 antag = blocks the human relaxin receptor RXFP1 | activity change, negative = inhibition, % at 57.5 µM | Q9HBX9 | HEK293-RXFP1, relaxin-stimulated cAMP HTRF, 30 min; stronger effect = lower value | 350,000 tested, 0.59% active;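 active = activity change of -60% or lower, but not beyond a set lower limit; inconclusive = change between -60% and -40%, or beyond the set limit; inactive = change above -40%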; note: % is set by controls: 0 for no effect and ±100 for the full control effect
Akt phos inh = inhibitors of Akt phosphorylation | Neuro2A IGF-stimulated pAkt S473 HTRF, 20 min; stronger effect = lower value | activity change, % for hits at 50 µM | 360,000 tested, 0.32% active; in the data active = activity change below about -80%; inconclusive = mostly about -51% to -80%; note: % is set by controls: 0 for no effect and ±100 for the full control effect
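Single-point screen (50 µM final compound) in Neuro2A cells stimulated 20 min with 6 nM IGF at 37 deg C. After lysis, Ser473-phosphorylated Akt read by HTRF (ex 330 nm, em 615/665 nm) as the 665/615 ratio.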
The depositor's hits bear a star; i = inactive; ? = inconclusive; nt = no result given; [ ] = another dose, or the depositor's remark. Compounds with a hit are over-represented: about 1.2% of the library has one in this group of screens.

SMILES	gsp antagonist	gsp agonist	RXFP1 agonist	RXFP1 antag	Akt phos inh
O=C(Nc1ccncc1)c1ccc2c(c1)C(=O)N(C1CCCCC1)C2=O	22.4µM*	-37.6%	-0.2%	-11.4	i
Cc1nn(C(C)C(=O)Nc2cccc(F)c2)c(=O)c2c1sc1ccccc12 (centres undefined)	nt	nt	5.0%	-26.9	nt
CCCCOc1ccc(C(=O)Nc2ccc3c(c2)N(C(C)=O)CCC3)cc1	nt	nt	0.3%	7.1	nt
O=C(NC(=S)Nc1ccc2oc(-c3ccncc3)nc2c1)c1ccccc1F	31.6µM*	0.3%	-2.4%	6.3	i
O=C1C(SCCO)=C(SCCO)C(=O)c2ccccc21	35.5µM*	nt	-3.0%	nt	i
CCc1ccc(C2c3c(-c4ccccc4O)n[nH]c3C(=O)N2Cc2ccncc2)cc1 (centres undefined)	nt	nt	-0.9%	-82.7*	nt
COCCn1nnnc1C(c1ccc2ncccc2c1)N1CCc2ccccc21 (centres undefined)	-9.1%	-34.8%	4.8%	-12.9	i
C=C1N(C)c2cc([N+](=O)[O-])c(N)cc2C1(C)C	28.2µM*	-10.8%[15.4 µM]	-3.7%	-71.0*	i
Cc1c(C(=O)N2CCC(C)CC2)sc2ncn(CC(=O)N3CCC(C)CC3)c(=O)c12	5.8%	?	10.3%	0.0	i
Cc1c(C2=CCN(S(=O)(=O)c3ccc(CC(C)C)cc3)CC2)c2ccccc2n1CC(=O)N1CCCC1	nt	nt	-0.4%	-14.5	nt
COc1ccc(C(=O)Nc2cccc(-c3nnc(-c4ccco4)o3)c2)cc1	?	-2.0%	0.2%	-33.6	i
N#C/C(=C\c1ccc(O)c([N+](=O)[O-])c1)c1nc2ccccc2s1	35.5µM*	-1.3%[15.4 µM]	1.6%	11.8	i
O=S(=O)(c1ccccc1)c1cnn2c(C(F)(F)F)cc(-c3ccccc3)nc12	1.3%	8.8%	-2.5%	-1.5	-89.7%*
Clc1ccc(N2CCN(c3ncnc4c3nc3n4CCCC3)CC2)cc1	nt	nt	1.7%	0.5	nt
COc1ccc2[nH]c(C(=O)O)c(NS(=O)(=O)c3ccc(Cl)s3)c2c1	-8.0%	-51.5%	1.6%	-6.9	-88.0%*
CCn1cc(C(=O)NCCCOC(C)C)c(=O)c2cc(S(=O)(=O)N3CCc4ccccc4C3)ccc21	nt	nt	4.0%	9.9	nt
Cc1cn2c(=O)cc(COC(=O)c3cccc(NC(=O)COc4ccccc4)c3)nc2s1	nt	nt	19.7%	-2.4	nt
CCn1cc(C(=O)NCCc2ccc(Cl)cc2)c(=O)c2cc(S(=O)(=O)N3CCC(C)CC3)ccc21	nt	nt	7.9%	nt	nt
Cc1nn(CCC(=O)NCc2cccc(Br)c2)c(=O)c2nn(-c3ccccc3)c(C)c12	nt	nt	0.6%	-25.9	nt
COc1cccc(NC(=O)CSc2nnc(NC(=O)NC3CCCCC3)s2)c1	nt	nt	-3.0%	-2.6	nt
O=C(O)CNC(=O)CNC(=O)CNC(=O)CSC(=O)c1ccccc1	nt	nt	nt	-1.1	nt
Cc1ccc(C(CNC(=O)Nc2ccc(Cl)cc2)N2CCN(C)CC2)cc1 (centres undefined)	5.9%	?	-2.7%	-84.1*	i
COc1ccc(OCC(=O)N2CCN(c3nnc(-c4ccccc4)c4ccccc34)CC2)cc1	39.8µM*	13.2%	2.4%	12.7	i
O=C(Nc1nc2n(n1)C(c1ccc(Cl)cc1)C=C(c1ccccc1)N2)c1ccco1 (centres undefined)	nt	nt	0.2%	14.3	nt
COc1cccc(C(=O)/C=C/Nc2cc(C)ccc2O)c1	?	?	3.4%	-78.4*	i
SMILES	gsp antagonist	gsp agonist	RXFP1 agonist	RXFP1 antag	Akt phos inh
CC(=O)c1c(C)[nH]c(C(=O)COc2cc(C)ccc2C(C)C)c1C	11.2µM*	-32.4%	3.2%	-8.3	i
Cc1cc(C)cc(N2C(=O)CCSC23C(=O)N(Cc2ccccc2)c2ccccc23)c1 (centres undefined)	nt	nt	-3.6%	-10.0	nt
CCOc1ccc2nc3c(cc2c1)CN(CCOC)C(=NC)S3	5.2%	13.3%	?	4.6	-88.5%*
COc1ccc(N=Cc2cc(Cc3ccccc3Cl)cc([N+](=O)[O-])c2O)cc1OC	-3.4%	-26.0%	0.6%	-10.3	i
Cc1cc(Cl)ccc1OCC(=O)NCCOc1nc(N2CCCCC2)nc(N2CCOCC2)n1	2.2%	-42.3%	2.1%	2.3	i
CC12CC3CC(C)(C1)CC(C(=O)N1CCCC1)(C3)C2	0.1%	-34.9%	2.4%	-88.3*	i
Cn1c2ccccc2c2nnc(SCC(=O)Nc3cccc(C(=O)O)c3)nc21	-11.8%	14.1µM*	15.8µM*	2.3	i
